Records with an inconclusive call do not appear. A number with no mark means an inactive call. Calls of active or inactive are those of the source. The call rests on the fitted dose curve; in most records, active means well fitted inhibition curve with a large enough effect; inconclusive means small, poorly fitted or top-dose-only effect; inactive means flat fitted curve, though single readings scatter.
test system: Zika virus NS2B-NS3 protease; assay: Primary screen GU AMC qHTS for Zika virus inhibitors (AID 1347154); details: Zika NS2B-NS3 unlinked protease, AMC fluorogenic substrate; series mostly up to 54.1 µM; activity change, negative = inhibition: at the top concentration; further: nearly all actives have a fitted effect of over 70% in size;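 on activity change, negative = inhibition: 0% = no-inhibitor control and -100% = no-enzyme control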
Method in brief: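 Fluorogenic AMC-substrate cleavage by noncovalent NS2B-NS3 protease complex (25 nM, pH 8.0 Tris buffer with Tween 20) followed for 15 minutes at room temperature (~20% conversion). Percent inhibition from ex340/em450 signal change, fitted by 4-parameter Hill equation.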
Potency means the concentration at half of the fitted maximal effect.

SMILES | activity change, negative = inhibition | Potency
Cc1cnc(NC(=O)Nc2cc(Br)c(C)cc2OC[C@@H]2CNCCO2)cn1 | 11.9% | 
C=C1C(=O)O[C@H]2[C@@H]1CCC(C)=CCC[C@@]1(C)O[C@@H]21 | 7.99% | 
Nc1nc2c(c(=O)[nH]1)N(C=O)[C@H](CNc1ccc(C(=O)N[C@@H](CCC(=O)O)C(=O)O)cc1)CN2 | 24.8% | 
COc1ccc(C=Cc2cc(OC)c(OC)c(OC)c2)cc1NC(=O)[C@H](N)CO | -10.3% | 
COC(=O)C1C2CC3c4[nH]c5cc(OC)ccc5c4CCN3CC2CC(OC(=O)c2cc(OC)c(OC)c(OC)c2)C1OC (centres undefined) | 21.7% | 
O=C1CSC(=O)N1C(CCc1ccncc1)COc1ccc(-c2cccc([N+](=O)[O-])c2)cc1 (centres undefined) | 20.1% | 
COc1ccc([C@@H]2CNC(=O)C2)cc1OC1CCCC1 |  | inactive
CS[C@H]1SC[C@@H]2C(=O)N(C)[C@H](C(C)C)C(=O)OC[C@H](NC(=O)c3cnc4ccccc4n3)C(=O)N[C@H](C)C(=O)N(C)[C@@H]1C(=O)N(C)[C@H](C(C)C)C(=O)OC[C@H](NC(=O)c1cnc3ccccc3n1)C(=O)N[C@H](C)C(=O)N2C | -1.7% | 
NC(=O)c1ncn([C@@H]2O[C@H](CO)[C@@H](O)[C@@H]2O)c1N | -12% | 
C[C@H]1C[C@H]2[C@@H]3CCC4=CC(=O)C=C[C@]4(C)[C@@H]3C(=O)C[C@]2(C)[C@@]1(O)C(=O)CO | 2.9% | 
C#C[C@]1(O)CC[C@@H]2[C@@H]3CCC4=CC(=O)CC[C@@H]4[C@H]3CC[C@@]21CC | -6.9% | 
O=C1NCCc2[nH]c(-c3ccncc3)cc21 | 8.61% | 
CCc1cnn2c(NCc3ccc[n+]([O-])c3)cc(N3CCCC[C@@H]3CCO)nc12 | 10.4% | 
O=[N+]([O-])c1cn2c(n1)OC[C@@H](OCc1ccc(OC(F)(F)F)cc1)C2 | 3.73% | 
Nc1ccn(C[C@@H](CO)OCP(=O)(O)O)c(=O)n1 | 8.48% [at 25.8 µM] | 
COc1cc(C(=O)NC2CCN(C)CC2)ccc1Nc1ncc2c(n1)N(C1CCCC1)CCC(=O)N2C(C)C | -0.39% | 
O=C(c1ccc(F)cc1)N1CCC[C@H](c2nc(-c3ccc(F)cc3)no2)C1 | 6.17% | 
COc1cc(OC)cc(-c2ccc3ncc4ccc(=O)n(-c5ccc(N6CCNCC6)c(C(F)(F)F)c5)c4c3c2)c1 | 2.52% | 
O=C1NC(=O)[C@@H](c2cn3c4c(cccc24)CCC3)[C@H]1c1c[nH]c2ccccc12 | 14.2% | 
COc1cc([C@@H]2c3cc4c(cc3[C@H](O)[C@H]3COC(=O)[C@@H]23)OCO4)cc(OC)c1OC | 9.52% | 

SMILES | activity change, negative = inhibition | Potency
CC(=O)[C@]1(O)Cc2c(O)c3c(c(O)c2[C@@H](O[C@H]2C[C@H](N)[C@@H](O)[C@H](C)O2)C1)C(=O)c1ccccc1C3=O | 8.95% | 
C=CC1=C(C(=O)O)N2C(=O)[C@@H](NC(=O)C(=NO)c3csc(N)n3)[C@H]2SC1 | 3.22% | 
CC(C)(C)[N+]([O-])=Cc1ccc(S(=O)(=O)O)cc1S(=O)(=O)O | 1.62% | 
NC[C@H]1O[C@H](O[C@H]2[C@@H](O)[C@@H](O[C@H]3O[C@H](CO)[C@@H](O)[C@H](N)[C@@H]3O)[C@H](N)C[C@@H]2N)[C@H](N)C[C@H]1O | 13.5% | 
O=C(C=CC#Cc1cccc(NS(=O)(=O)c2ccccc2)c1)NO | -6.43% | 
COC(=O)C=CC(=O)OC | 8.58% | 
c1cc(CN2CCCNCCNCCCNCC2)ccc1CN1CCCNCCNCCCNCC1 | 3.64% | 
Cn1cc(C[C@@H](N)C(=O)O)c2ccccc21 | 3.43% [at 25.8 µM] | 
N#Cc1ccc(COC[C@H]2O[C@@H](n3c(NCc4ccc(Cl)c(Cl)c4)nc4c(N)ncnc43)[C@@H](O)[C@@H]2O)cc1 | 7.32% | 
CN1[C@H]2CC(OC(=O)[C@@H](CO)c3ccccc3)C[C@H]1[C@H]1O[C@H]12 (some centres undefined) | 15% [at 25.8 µM] | 
C[C@H](NCc1ccc(OCc2cccc(F)c2)cc1)C(N)=O | 1.87% | 
Cc1noc(-c2ccc(CSCCC(=O)O)cc2)c1NC(=O)OC(C)c1ccccc1Cl (centres undefined) | -4.24% | 
CCCCCCCN(CC)CCCC(O)c1ccc(NS(C)(=O)=O)cc1 (centres undefined) |  | 24.1 µM (active)
O=C(O)[C@H](CC(=O)N1C[C@@H]2CCCC[C@H]2C1)Cc1ccccc1 | 20.5% | 
COc1cc2c(cc1OC)[C@@H]1C(=O)c3ccc4c(c3O[C@@H]1CO2)C=CC(C)(C)O4 | 1.25% | 
CC1(C)CC(O)CC(C)(C)N1[O] | 12.8% | 
CCOC(=O)C1=C(C)NC(=S)NC1c1cccc(O)c1 (centres undefined) | -6.36% | 
CN1CCCN(C(=O)c2cccc(-c3ccc(C=C4C(=O)Nc5ccc(Cl)cc54)o3)c2)CC1 | -11.2% | 
CC[C@H]1OC(=O)[C@H](C)[C@@H](O[C@H]2C[C@@](C)(OC)[C@@H](O)[C@H](C)O2)[C@H](C)[C@@H](O[C@@H]2O[C@H](C)C[C@H](N(C)C)[C@@H]2O)[C@](C)(OC)C[C@@H](C)C(=O)[C@H](C)[C@@H](O)[C@]1(C)O | 3.75% | 
